PubChem BioAssay (NCI)
Values joined by “and” are separate entries in the source; they are usually repeats but may differ in a detail not shown here. Equal entries are not always repeated. This is part of a sample that, as a whole, favours compounds with a hit. Of some 83,000 tested, about 20% had one in any assay.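 The test compound was applied at a single concentration to cells in 96-well plates for 48 hours, and percent growth was recorded.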 Active and inactive are the calls of the source. Rule for the calls: active = growth percent below 10; inactive = the rest.

Each compound was assayed on MDA-MB-468 breast (assay: NCI-60 one-dose screen, 48 h (100 = growth as untreated, 0 = no growth, -100 = all killed)). Conditions: 10 µM unless noted.

Structure (SMILES) | growth
COc1cc2oc(-c3cccc(C(=O)Nc4ccc(Br)cc4)c3)cc(=O)c2c(OC)c1OC | 64.3% (inactive)
Nc1cccc(NC(=O)C(=O)Nc2cccc(N)c2)c1 | 117% (inactive)
COc1cc2c(c(OC)c1OC)C(=O)CC(c1cccc(C(=O)Nc3cccc(Br)c3)c1)O2 (stereo not given) | 71% (inactive)
Cn1c(=O)cc(NC(=O)CN2CCN(c3cc4c(cc3F)c(=O)c(C(=O)O)cn4C3CC3)CC2)[nH]c1=O | 92.6% (inactive)
CCc1c2c(nc3ccc(OC(=O)NCc4ccc(B5OC(C)(C)C(C)(C)O5)cc4)cc13)-c1cc3c(c(=O)n1C2)COC(=O)[C@]3(O)CC | -33.9% (active)
Clc1cc(Cl)cc(N2N=C(c3cccc(Nc4ccncc4)c3)CC2c2ccc(Br)cc2)c1 (stereo not given) | 44.9% (inactive)
O=C(N=Nc1c(O)[nH]c2ccccc12)Nc1ccc(Cl)cc1 | 81.7% (inactive)
Cc1c(Cl)cc(Cl)c(N)c1Cl | 111% (inactive)
CCN(CC)c1ccc2nc3c4ccccc4c(=NC(=O)c4ccccc4-c4c5ccc(N(CC)CC)cc5[o+]c5cc(N(CC)CC)ccc45)cc-3oc2c1 | -59.2% (active)
NS(=O)(=O)c1cccc(Nc2nc(SCC(=O)c3ccc(Br)cc3)nc3ccccc23)c1 | 61.3% (inactive)
C#C[C@]1(O)CC[C@H]2[C@@H]3CC=C4c5sc(Nc6ccc(OC)nc6)nc5CC[C@]4(C)[C@H]3CC[C@@]21C | 17.4% (inactive)
Nc1c(S(=O)(=O)O)cc(Br)c2c1C(=O)c1ccccc1C2=O | 102% (inactive) and 107% (inactive)
O=S(=O)(Nc1ccc(Cl)cc1)c1ccc(-c2cnc(C3CC3)o2)cc1 | -27.7% (active)
O=[N+]([O-])c1cccc2nsnc12 | 93.1% (inactive)
CCN(CC)CCNC(Cc1ccccc1)c1ccc(OCc2ccccc2)cc1 (stereo not given) | 66.4% (inactive)
N/C(=N\c1nc2ccccc2[nH]1)NC(=O)Cc1cccc2ccccc12 | 79.8% (inactive)
COc1ccc2c(c1OC)O/C(=C\c1ncc([N+](=O)[O-])n1C)C2=O | 69.9% (inactive)
COc1cc(/C=C2\CCCC3=C2NC(C)=NC3c2cc(OC)c(OC)c(OC)c2)cc(OC)c1OC (stereo not given) | -4.61% (active)
O=C(O)c1ccc2c(c1Cl)C(=O)c1ccccc1C2=O | 88.9% (inactive)
C#CC#CC#CC#CC#CC#CC#CC#CC[C@@H]1OC[C@H](COC(=O)O[C@@H](C(=O)O[C@H]2C[C@@]3(O)[C@@H](OC(=O)c4ccccc4)[C@@H]4[C@]5(OC(C)=O)CO[C@@H]5C[C@H](O)[C@@]4(C)C(=O)[C@H](OC(C)=O)C(=C2C)C3(C)C)[C@@H](NC(=O)c2ccccc2)c2ccccc2)O1 | -8.1% (active)

Structure (SMILES) | growth
CC(C)C[C@H](NC(=O)Cn1cccc(CNC(=O)c2ccccc2)c1=O)B(O)O | -19.5% (active)
c1cncc(CNc2ccccc2-c2nnc(Nc3ccc4c(c3)OCO4)o2)c1 | -1.51% (active)
S=C1CCCCCN1 | 108% (inactive)
COc1cc(-c2nc3c(c(C)nc4c3nnn4-c3ccccc3)c(=O)o2)cc(OC)c1OC | 110% (inactive)
c1ccc2[nH]c(Cc3nc4ccccc4[nH]3)nc2c1 | 102% (inactive)
O=C1/C(=C/c2cccc([N+](=O)[O-])c2)COc2ccc(O)cc21 | 36.9% (inactive)
Nc1nc(Nc2ccccc2)n[nH]1 | 120% (inactive)
COc1ccc(Cn2cc3c(c2-c2cc(OC)c(OC)c(OC)c2)CCc2c(CO)noc2-3)cc1 | -17.8% (active)
COc1ccc(-c2nnc3n(C)c(=O)c4ccccc4n23)cc1N | -6.61% (active)
CCCCCCCCNc1cc2c3c(c1)CCCN3CCC2 | -23% (active)
COc1cc(OC)cc(C(=O)Nc2cnc(Nc3ccc(N4CCOCC4)nc3)nc2Oc2ccc(C(F)(F)F)cc2)c1 | 81.1% (inactive)
CC(=O)c1c(C)c2cnc(Nc3ccc(N4CCNCC4)cn3)nc2n(C2CCCC2)c1=O | 26.9% (inactive)
O[C@H](c1cc(C(F)(F)F)nc2c(C(F)(F)F)cccc12)[C@@H]1CCCCN1 | 27.3% (inactive) and -6.87% (active)
CC(C)(C)CC(C)(C)Nc1c(-c2c(O)c3ccccc3oc2=O)nc2sc3ccccc3n12 | 22.4% (inactive)
COc1cc(C2C(C#N)=C(c3c[nH]c4ccccc34)Nc3nc(N)[nH]c(=O)c32)cc(OC)c1OC (stereo not given) | 13.2% (inactive)
COc1cccc(-c2nc(SCC(=O)Nc3ccc(C(=O)/C=C/c4ccc(OC)c(OC)c4)cc3)[nH]c(=O)c2C#N)c1 | 65.7% (inactive)
O=S(=O)(NCCNc1nccc(-c2c(-c3cccc(O)c3)nc3occn23)n1)c1ccc(C(F)(F)F)cc1 | 89% (inactive)
O=C(Cc1ccc(NC(=O)c2cccc(Cl)c2)cc1)NCc1ccccc1 | 39% (inactive)
COc1cc(NCC(=O)Nc2cc(Nc3cccc(C(F)(F)F)c3)ncn2)c(Cl)c(OC)c1Cl | 101% (inactive)
COc1cc(-c2nn(-c3cccc(NC(=O)CCN4CCN(C)CC4)c3)cc2-c2ccncc2)ccc1Cl | 18.2% (inactive)
